Compound activity as filed in PubChem BioAssay.
An excerpt weighted towards active compounds, which were near 2.8% of everything screened.
Rev-erbA mod – Rev-erb alpha (human) modulation; Rev-erbα–FITC-DNA binding, fluorescence polarization, 90 min; activity, % at 10 µM; hit rate 0.79% among 370,000;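 active = activity above about 14%, limit read from the data; passing the limit was not always enough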;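 note: 0% = DMSO wells with 35 nM protein and 100% = DMSO wells with 750 nM protein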
PG9 binder – small molecules binding HIV-1 gp120 antibody PG9 | hit rate 0.43% among 360,000 | inhibition, % at 6.7 µM | TR-FRET gp120-PG9 antibody binding; in the data active = inhibition above about 8.5%
GASC-1 inh – blocks human GASC-1 demethylase activity | Q9H3R0 | GST-JMJD2C(1-420) H3K9me3 demethylation, DELFIA europium | inhibition, % at 2.35 µM | hit rate 0.069% among 330,000 | AID 2099;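 active = more than half of a compound's replicate wells show inhibition beyond 50%, single wells judged on their own value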;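 note: signal counts dimethyl H3K9 product captured on neutravidin plate; 0% = median of DMSO wells and 100% = 0.3 times that DMSO median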
KLK7 zymogen act – activates the human kallikrein-7 zymogen; P49862; purified proKLK7, EDANS-DABCYL substrate fluorescence; 100% is mature enzyme control, 0% vehicle; activation, % at 7 µM; hit rate 0.9% among 370,000;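 active = activation above the mean of all tested compounds plus 3 SD, computed per campaign excluding outliers beyond control limits, cut at about 13% in these data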
PP5 primary – PP5 (human) phosphatase inhibition. P53041. purified PP5c, OMFP substrate fluorescence. inhibition, % at 6.7 µM. hit rate 0.18% among 320,000. AID 1987;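 active = inhibition above the campaign's mean inhibition across all tested compounds plus 3 SD, cut at about 9.5% in these data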;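 note: 0% = DMSO only and 100% = 100 µM cantharidin control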
PP1 counter – PP1-alpha (human) inhibition in PP5 counter-screen; P62136; purified PP1alpha, OMFP fluorescence; inhibition, % at 6.7 µM; AID 2235; hit rate 0.9% among 320,000;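 active = inhibition above the mean inhibition of all tested compounds plus 3 SD, computed separately for each screening campaign, cut at about 15% in these data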
* marks the source's active call; other numbers are inactive results; x = not tested or not shown.

SMILES | Rev-erbA mod | PG9 binder | GASC-1 inh | KLK7 zymogen act | PP5 primary | PP1 counter
CC[N+](C)(C)CC/C=C1/c2ccccc2Sc2ccc(Cl)cc21 | 1 | -1 | 3 | 0 | 0 | -1
COC(=O)[C@]12C[C@H](CC(=O)N3CCSCC3)C(=O)N(Cc3ccccc3)C1=C[C@H](C(C)C)O[C@@H]2C1CC1 | -3 | -2 | x | 0 | x | x
CC(C)(C)OC(=O)N1CCC(N[C@@H](Cc2c[nH]c3ccccc23)C(=O)NCC(c2ccccc2)c2ccccc2)(C(=O)NC2CCCCC2)CC1 | -6 | x | x | x | x | x
CC(=O)Nc1ccc(-c2csc(NC(=O)C3CC(=O)N(c4ccc5c(c4)OCCO5)C3)n2)cc1 (stereo not drawn) | 6 | 0 | 7 | 1 | 4 | 16*
COc1cc(NC(C)=O)ccc1-c1cc2ccccc2oc1=O | -8 | 0 | -7 | -1 | -1 | -7
COc1cccc2c1[C@@H]1CN(CCCCn3c(=O)[nH]c4c(sc5ncc(-c6ccccc6)nc54)c3=O)C[C@@H]1CO2 | -4 | 0 | x | 2 | -3 | 17*
O=C(Nc1ccc(N2CCOCC2)cc1)c1ccc(COc2ccccc2)cc1 | 5 | -1 | -5 | 0 | 1 | 16*
CCc1ccc(Cc2cnc(NC(=O)C3=NCCN3)s2)cc1 | -1 | -1 | 18 | 0 | -1 | 17*
O=S(=O)(Nc1nc2ccccc2nc1N1CCN(c2ccccc2)CC1)c1ccc(F)cc1 | 2 | -2 | 8 | 0 | 3 | 2
CCCCc1c(-c2ccccc2OC)ncn1Cc1c(Cl)cccc1Cl | 5 | -4 | x | 0 | x | x
C=CCn1c(NS(=O)(=O)c2ccccc2)c(S(=O)(=O)c2ccc(C)cc2)c2nc3ccccc3nc21 | -2 | -2 | -2 | -11 | 13* | 30*
Cc1cc(-c2csc(NC(=O)c3ccc(C#N)cc3)n2)c(C)n1Cc1ccco1 | -12 | -1 | 20 | 0 | 0 | 17*
O=C(O)CCCN1C(=O)/C(=C/C=C/c2ccco2)SC1=S | -10 | -3 | 20 | 1 | 2 | 24*
Cc1ccc2c(c1)c1c3n2CCCNC3CCC1 (stereo not drawn) | 1 | -1 | 86* | 0 | 7 | -8
Cc1ccc(S(=O)(=O)N(C)[C@H]2C[C@H]3c4[nH]c5c(-c6ccccc6)cccc5c4CCN3C(=O)[C@H]2[C@H](C)O)cc1 | -6 | -1 | x | -34 | x | x
CCOC(=O)c1c(NC(=O)Cn2cnc3scc(-c4ccc(C)cc4)c3c2=O)sc(C)c1C | 3 | 0 | 1 | 0 | 1 | 16*
Cc1cc(C(=O)N/N=C/c2cc(N=Nc3ccccc3)ccc2O)n[nH]1 | x | x | 4 | x | 1 | 15*
CCC1(C)Cc2ccccc2-c2nc(NN)[nH]c(=O)c21 (stereo not drawn) | -3 | 0 | 7 | 3 | 2 | -5
Cc1ccc(NC(=S)N(Cc2ccc(Cl)cc2)Cc2ccc(C(=O)O)cc2)cc1Cl | 1 | -1 | 6 | 0 | 6 | 17*
COc1ccc(C(CC(=O)c2ccc(O)cc2)S(=O)(=O)c2ccc(C)cc2)cc1 (stereo not drawn) | 2 | -2 | 6 | 46* | 5 | 1
Cc1ccc(-c2csc3nc4cc(C(=O)NC5CCC(O)CC5)ccc4c(=O)n23)cc1 (stereo not drawn) | -2 | 8 | 67* | -11 | 4 | -2
C/C=C/c1ccc([C@H]2[C@@H](CN(CC(C)C)S(=O)(=O)c3ccccc3[N+](=O)[O-])N(C(=O)Nc3cccc(OC)c3)[C@H]2CO)cc1 | 3 | x | x | 0 | x | x
CCOC(=O)CC(=O)CSc1nc(-c2ccccc2)cc(-c2ccccc2)c1C#N | 18 | -2 | -4 | -16 | 1 | 17*
O=[N+]([O-])c1ccccc1/C=C/C1Nc2cccc3cccc(c23)N1 | -5 | x | x | 0 | x | x
Nc1nc2nc(SCC(=O)N3CCCc4ccccc43)[nH]c2c(=O)[nH]1 | x | x | 0 | x | -1 | 15*
CCCCCC(=O)O[C@]1(C(C)=O)CCC2C3CCC4=CC(=O)CC[C@]4(C)C3CC[C@@]21C (stereo partly drawn) | -5 | x | x | x | x | x
